According to PubChem BioAssay (EPA / NIEHS):
Values joined by “and” are separate entries in the source; they are usually repeats but may differ in a detail not shown here. Identical values can stand only once. Active and inactive are the calls of the source. Rule for the calls: active = hit-call score of the fitted dose curve at least 0.9, where 1 is the maximum; inactive = score below 0.9.

Experiments:
[1] = read-out: Interleukin 17F (IL17F), IL17F (gene 112744); test: BSK_BT_xIL17F: BioMAP Diversity Plus: BT Assay for Interleukin 17F (IL17F) Biomarker Activity (AID 2284243); settings: primary human B cells with PBMC
How it was run: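 Human B cells co-cultured with PBMC; secreted IL-17F quantified by LumineX xMAP 24 hours after chemical dosing. Activity fitted in the positive direction against DMSO negative control as baseline.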

[2] = read-out: Actin alpha 1 (ACTA1), ACTA1 (gene 58); test: BSK_MyoF_ACTA1: BioMAP Diversity Plus: MyoF Assay for Actin alpha 1 (ACTA1) Biomarker Activity (AID 2284244); settings: primary human lung fibroblasts
How it was run: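 Cells were exposed to chemical for 24 h before a-SMA levels were quantified by ELISA in human lung fibroblasts. Increases were fitted against DMSO as negative control; parallel SRB staining (0.1% after 10% TCA fixation, 560 nm) assessed cytotoxicity.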

[3] = read-out: Interleukin 2 (IL2), IL2 (gene 3558); test: BSK_BT_xIL2: BioMAP Diversity Plus: BT Assay for Interleukin 2 (IL2) Biomarker Activity (AID 2284245); settings: primary human B cells with PBMC
How it was run: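 The BT system combines human B cells with peripheral blood mononuclear cells. Twenty-four hours after chemical dosing, secreted IL-2 was measured with xMAP bead technology, and responses were analyzed as increases over DMSO controls.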

[4] = read-out: Basic fibroblast growth factor (bFGF), FGF2 (gene 2247); test: BSK_MyoF_bFGF: BioMAP Diversity Plus: MyoF Assay for Basic fibroblast growth factor (bFGF) Biomarker Activity (AID 2284246); settings: primary human lung fibroblasts
How it was run: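 Chemicals are added to human lung fibroblast cultures and incubated 24 h. bFGF is then measured by ELISA, while parallel cultures receive SRB staining for total protein as a cytotoxicity check. Data are fitted upward against DMSO.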

[5] = read-out: Collagen IV, COL4A1 (gene 1282); test: BSK_MyoF_CollagenIV: BioMAP Diversity Plus: MyoF Assay for Collagen IV Biomarker Activity (AID 2284247); settings: primary human lung fibroblasts
How it was run: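 Human lung fibroblast system, 24 h chemical exposure. Endpoint: Collagen IV by ELISA, upward fit vs DMSO.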

Measured: AC50

COC(OC)(C(=O)c1ccccc1)c1ccccc1
inactive: [1] | [2] | [3] | [4] | [5]

CCCCCCOC(=O)CCCCC(=O)OCCCCCC
inactive: [1] | [2] | [3] | [4] | [5]

CC/C=C\CCOC(=O)c1ccccc1O
active: [1] 20 µM | [2] 30.7 µM | [4] 31.3 µM | [5] 33.2 µM

O=C(Oc1ccccc1)c1ccccc1C(=O)Oc1ccccc1
active: [2] 30.2 µM
inactive: [1] | [3] | [4] | [5]

c1ccc2sc(SSN3CCOCC3)nc2c1
active: [1] 19.9 µM | [2] 25.4 µM | [4] 28.8 µM | [5] 14.9 µM

COc1ccc(C(=O)/C(Br)=C\C(=O)O)cc1
inactive: [4] | [5]
active: [1] 26.5 µM and 30.2 µM | [2] 28 µM and 30.3 µM | [3] 23.2 µM and 20 µM

Nc1cccc(N)n1
inactive: [1] | [2] | [4] | [5]

CCOC(=O)/C=C\C(=O)OCC
inactive: [1] | [2] | [4] | [5]

CCOC(=O)C1=NOC(c2ccccc2)(c2ccccc2)C1
inactive: [1] | [2] | [4] | [5]

C=CC(=O)NCOCCCC
inactive: [1] | [2] | [4] | [5]

CC=C(C)C=CC=C(C)C
inactive: [2] | [4]
active: [1] 24.9 µM | [5] 0.016 µM

CC(c1cc(C(C)(C)C)cc(C(C)(C)C)c1O)c1cc(C(C)(C)C)cc(C(C)(C)C)c1O
inactive: [2] | [4] | [5]
active: [1] 18.1 µM

CCCCCCCCCCCC(C)=O
inactive: [1] | [2] | [3] | [4] | [5]

CC/C=C\C/C=C\C/C=C\CCCCCCCC(=O)OC
active: [1] 15.2 µM | [2] 6.98 µM | [4] 9.83 µM | [5] 20 µM

C=CC(=O)NC(C)(C)C
inactive: [1] | [2] | [4] | [5]

CCN1CN(CC)CN(CC)C1
inactive: [1] | [2] | [4] | [5]

Clc1cc(Cl)c(Cl)c(Cl)c1Cl
inactive: [1] | [2] | [4] | [5]

C=CC(=O)OCCCCCCOC(=O)C=C
active: [1] 9.47 µM | [2] 20 µM | [4] 34.7 µM | [5] 3.31 µM

Oc1ccc(/C=C/c2cc(O)cc(O)c2)cc1
active: [1] 23.9 µM
inactive: [2] | [4] | [5]

CC(C)c1cccc(C(C)C)c1N
inactive: [1] | [2] | [4] | [5]

CC=C(C)C(C)=O
inactive: [1] | [2] | [4] | [5]

C=CCCCCCCCCC=O
inactive: [1] | [2] | [4] | [5]

O=C(Cl)c1c(Cl)c(Cl)c(C(=O)Cl)c(Cl)c1Cl
inactive: [1] | [2] | [3] | [4] | [5]

O=C1CCCCCCCCCCC1
inactive: [1] | [2] | [3] | [4] | [5]

O=C1CCCCCCCCCCCN1
inactive: [1] | [2] | [4] | [5]

CCc1cccc(C)c1N(C(=O)CS(=O)(=O)O)C(C)COC (centres undefined)
inactive: [1] | [2] | [4] | [5]

Oc1c(Cl)cc(Cl)c(Cl)c1Cl
inactive: [1] | [3] | [5]
active: [2] 29.7 µM | [4] 20 µM

CCNc1nc(NC(C)(C)C)nc(OC)n1
inactive: [1] | [2] | [4] | [5]

CCC1(C)C(=O)N(Cl)C(=O)N1Cl (centres undefined)
inactive: [1] | [2] | [4] | [5]
